Experimental data taken from the supplement of paper PMC12494721.
Structures can show the parent of a compound that is named as a salt.

tested on: Klebsiella aerogenes DSM 30053; experiment: fold change of Histamine concentration vs plate DMSO controls (fold change (ratio)); higher = more amine produced, active = hit call of the paper (significant change in both replicates, either direction); settings: incubation time: 27 h, anaerobic, 37 °C
Outline: (§1)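 Amine values are fold changes relative to DMSO-only wells on the same plate. They derive from 27 h, 37 °C anaerobic mGAM cultures of four gut bacterial strains in 80 µL wells, dosed at 20 µM final, or 50 µM final for sweeteners. Extraction of the whole culture, LC–triple-quadrupole MS in dynamic MRM mode, external calibration curves and within-batch drift correction were used, with 2 biological replicates averaged.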

Fold change of Histamine concentration, active:
CCN1CCN(C(=O)N[C@@H](C(=O)N[C@@H]2C(=O)N3C(C(=O)O)=C(CSc4nnnn4C)CS[C@H]23)c2ccc(O)cc2)C(=O)C1=O [Cefoperazone dihydrate] (20 µM) 0.472

Fold change of Histamine concentration, inactive:
CO[C@@]1(NC(=O)CSCC#N)C(=O)N2C(C(=O)O)=C(CSc3nnnn3C)CS[C@@H]21 [Cefmetazole sodium salt] (20 µM) 1.12
CC/C(=C(\c1ccccc1)c1ccc(OCCN(C)C)cc1)c1ccccc1 [Tamoxifen citrate] (20 µM) 0.918
C#C[C@]1(O)CC[C@H]2[C@@H]3CCC4=CCCC[C@@H]4[C@H]3CC[C@@]21C [Lynestrenol] (20 µM) 1.06

tested on: Clostridium sporogenes DSM 1664; experiment: fold change of Tryptamine concentration vs plate DMSO controls (fold change (ratio)); higher = more amine produced, active = hit call of the paper (significant change in both replicates, either direction); settings: incubation time: 27 h, anaerobic, 37 °C
Outline: as §1

Fold change of Tryptamine concentration, inactive:
CC(C)(C)CC(C)(C)c1ccc(OCCOCC[N+](C)(C)Cc2ccccc2)cc1 [Benzethonium chloride] (20 µM) 0.956
Nc1ncn(C2OC(CO)C(O)C2O)c(=O)n1 (configuration not stated) [Azacytidine-5] (20 µM) 0.953
COc1cc(Cc2cnc(N)nc2N)cc(OC)c1OC [Trimethoprim] (20 µM) 0.974
O=C1C(=O)c2ccccc2C(O)=C1C1CCC(c2ccc(Cl)cc2)CC1 (configuration not stated) [Atovaquone] (20 µM) 0.793
CN1[C@@H]2CC[C@H]1CC(OC(=O)C(O)c1ccccc1)C2 (mixture of isomers) [(R,S) Homatropine hydrobromide] (20 µM) 1
CCC(C)C(C(=O)OCC[N+](C)(CC)CC)c1ccccc1 (configuration not stated) [Valethamate bromide] (20 µM) 0.963
NC(=O)c1cc[n+](CC2=C(C(=O)O)N3C(=O)[C@@H](NC(=O)C(c4ccccc4)S(=O)(=O)[O-])[C@H]3SC2)cc1 (some centres not stated) [Cefsulodin Sodium Salt Hydrate] (20 µM) 0.838
CC/C(=C(\c1ccccc1)c1ccc(OCCN(C)C)cc1)c1ccccc1 [Tamoxifen citrate] (20 µM) 0.977
C#C[C@]1(O)CC[C@H]2[C@@H]3CCC4=CCCC[C@@H]4[C@H]3CC[C@@]21C [Lynestrenol] (20 µM) 0.947

Fold change of Tryptamine concentration, active:
C[C@H]1COc2c(N3CCN(C)CC3)c(F)cc3c(=O)c(C(=O)O)cn1c23 [Levofloxacin] (20 µM) 0.0435
CO[C@@]1(NC(=O)CSCC#N)C(=O)N2C(C(=O)O)=C(CSc3nnnn3C)CS[C@@H]21 [Cefmetazole sodium salt] (20 µM) 0.0521

tested on: Ruminococcus gnavus DSM 108212; experiment: as above; settings: incubation time: 27 h, anaerobic, 37 °C
Outline: as §1

Fold change of Tryptamine concentration, inactive:
CC(C)(C)CC(C)(C)c1ccc(OCCOCC[N+](C)(C)Cc2ccccc2)cc1 [Benzethonium chloride] (20 µM) 0.866
C[C@H]1[C@H](NC(=O)/C(=N\OC(C)(C)C(=O)O)c2csc(N)n2)C(=O)N1S(=O)(=O)O [Aztreonam] (20 µM) 1.05
Nc1ccn([C@@H]2CS[C@H](CO)O2)c(=O)n1 [Lamivudine] (20 µM) 1.02
CN(C)CCCN1c2ccccc2CCc2ccccc21 [Imipramine hydrochloride] (20 µM) 0.975
Clc1ccccc1CN1CCc2sccc2C1 [Ticlopidine hydrochloride] (20 µM) 0.983
COc1ccc(CCN(C)CCCC(C#N)(c2ccc(OC)c(OC)c2)C(C)C)cc1OC (configuration not stated) [Verapamil hydrochloride] (20 µM) 0.992
Cc1cnc(NC(=O)C2=C(O)c3ccccc3S(=O)(=O)N2C)s1 [Meloxicam] (20 µM) 1.02
C=C[C@H]1CN2CC[C@H]1C[C@@H]2[C@@H](O)c1ccnc2ccc(OC)cc12 [Quinidine hydrochloride monohydrate] (20 µM) 0.978
C[C@H](CS)C(=O)N1CCC[C@H]1C(=O)O [Captopril] (20 µM) 1.04
CC(C)Cc1ccc([C@H](C)C(=O)O)cc1 [(S,+) Ibuprofen] (20 µM) 1.06
O=C(O)CCNC(=O)c1ccccc1 [Betamipron] (20 µM) 1
CCc1c2c(nc3ccc(OC(=O)N4CCC(N5CCCCC5)CC4)cc13)-c1cc3c(c(=O)n1C2)COC(=O)[C@]3(O)CC [Irinotecan hydrochloride trihydrate] (20 µM) 0.937
Nc1nc2c(ncn2COCCO)c(=O)[nH]1 [Acyclovir] (20 µM) 1.15
Nc1ncn(C2OC(CO)C(O)C2O)c(=O)n1 (configuration not stated) [Azacytidine-5] (20 µM) 0.881
O=C(O)c1cn(C2CC2)c2cc(N3CCNCC3)c(F)cc2c1=O [Ciprofloxacin hydrochloride monohydrate] (20 µM) 0.796
COc1cc(Cc2cnc(N)nc2N)cc(OC)c1OC [Trimethoprim] (20 µM) 0.895
CC[C@]12CCCN3CCc4c(n(c5ccccc45)[C@@](O)(C(=O)OC)C1)[C@@H]32 [Vincamine] (20 µM) 0.973
Cc1noc(NS(=O)(=O)c2ccc(N)cc2)c1C [Sulfisoxazole] (20 µM) 1.01
Cc1ccc(NC(=O)c2ccc(CN3CCN(C)CC3)cc2)cc1Nc1nccc(-c2cccnc2)n1 [Imatinib] (20 µM) 1.07
COc1cc2nc(N3CCN(C(=O)c4ccco4)CC3)nc(N)c2cc1OC [Prazosin hydrochloride] (20 µM) 0.924
CCOC(=O)C1=C(COCCN)NC(C)=C(C(=O)OC)C1c1ccccc1Cl (configuration not stated) [Amlodipine] (20 µM) 0.914
CN1[C@@H]2CC[C@H]1CC(OC(=O)C(O)c1ccccc1)C2 (mixture of isomers) [(R,S) Homatropine hydrobromide] (20 µM) 0.99
CCn1cc(C(=O)O)c(=O)c2cc(F)c(N3CCN(C)CC3)cc21 [Pefloxacin] (20 µM) 0.915
CN(CCOc1ccc(NS(C)(=O)=O)cc1)CCc1ccc(NS(C)(=O)=O)cc1 [Dofetilide] (20 µM) 1.04
O=C1C(CC[S+]([O-])c2ccccc2)C(=O)N(c2ccccc2)N1c1ccccc1 (configuration not stated) [Sulfinpyrazone] (20 µM) 0.904
CCC(C)C(C(=O)OCC[N+](C)(CC)CC)c1ccccc1 (configuration not stated) [Valethamate bromide] (20 µM) 0.996
CCOC(=O)C1=C(C)NC(C)=C(C(=O)OC)C1c1cccc(Cl)c1Cl (configuration not stated) [Felodipine] (20 µM) 0.876
NC(=O)c1cc[n+](CC2=C(C(=O)O)N3C(=O)[C@@H](NC(=O)C(c4ccccc4)S(=O)(=O)[O-])[C@H]3SC2)cc1 (some centres not stated) [Cefsulodin Sodium Salt Hydrate] (20 µM) 0.779
CO[C@@]1(NC(=O)CSCC#N)C(=O)N2C(C(=O)O)=C(CSc3nnnn3C)CS[C@@H]21 [Cefmetazole sodium salt] (20 µM) 0.978
C#C[C@]1(O)CC[C@H]2[C@@H]3CCC4=CCCC[C@@H]4[C@H]3CC[C@@]21C [Lynestrenol] (20 µM) 0.985

Fold change of Tryptamine concentration, active:
Cc1nnc(SCC2=C(C(=O)O)N3C(=O)[C@@H](NC(=O)Cn4cnnn4)[C@H]3SC2)s1 [Cefazolin sodium salt] (20 µM) 0.0727
O=C1C(=O)c2ccccc2C(O)=C1C1CCC(c2ccc(Cl)cc2)CC1 (configuration not stated) [Atovaquone] (20 µM) 0.753
CO/N=C(\C(=O)N[C@@H]1C(=O)N2C(C(=O)O)=C(C[N+]3(C)CCCC3)CS[C@H]12)c1csc(N)n1 [Cefepime hydrochloride] (20 µM) 0.0466
COc1c(N2C[C@@H]3CCCN[C@@H]3C2)c(F)cc2c(=O)c(C(=O)O)cn(C3CC3)c12 [Moxifloxacin] (20 µM) 0.205
C[C@H]1COc2c(N3CCN(C)CC3)c(F)cc3c(=O)c(C(=O)O)cn1c23 [Levofloxacin] (20 µM) 0.755
CCN1CCN(C(=O)N[C@@H](C(=O)N[C@@H]2C(=O)N3C(C(=O)O)=C(CSc4nnnn4C)CS[C@H]23)c2ccc(O)cc2)C(=O)C1=O [Cefoperazone dihydrate] (20 µM) 0.0363
CC/C(=C(\c1ccccc1)c1ccc(OCCN(C)C)cc1)c1ccccc1 [Tamoxifen citrate] (20 µM) 0.657
